The source of these data is the supplement of paper PMC11732987, “Enantioselective OTUD7B fragment discovery through chemoproteomics screening and high-throughput optimisation” (Communications Chemistry, 2025).

Common to all, as to assay: log2 ratio of Biotin-Ahx-Ub-VS probe labelling (fragment/DMSO); higher = less target engagement (more negative = stronger competition), active = hit call of the paper (q ≤ 0.05, log2 ratio ≤ -1)
What all share (details): compound concentration: 200 uM; treatment time: 3 h

The target in one experiment is T1, USP19 (UniProt O94966).
T1 sequence (whole entry): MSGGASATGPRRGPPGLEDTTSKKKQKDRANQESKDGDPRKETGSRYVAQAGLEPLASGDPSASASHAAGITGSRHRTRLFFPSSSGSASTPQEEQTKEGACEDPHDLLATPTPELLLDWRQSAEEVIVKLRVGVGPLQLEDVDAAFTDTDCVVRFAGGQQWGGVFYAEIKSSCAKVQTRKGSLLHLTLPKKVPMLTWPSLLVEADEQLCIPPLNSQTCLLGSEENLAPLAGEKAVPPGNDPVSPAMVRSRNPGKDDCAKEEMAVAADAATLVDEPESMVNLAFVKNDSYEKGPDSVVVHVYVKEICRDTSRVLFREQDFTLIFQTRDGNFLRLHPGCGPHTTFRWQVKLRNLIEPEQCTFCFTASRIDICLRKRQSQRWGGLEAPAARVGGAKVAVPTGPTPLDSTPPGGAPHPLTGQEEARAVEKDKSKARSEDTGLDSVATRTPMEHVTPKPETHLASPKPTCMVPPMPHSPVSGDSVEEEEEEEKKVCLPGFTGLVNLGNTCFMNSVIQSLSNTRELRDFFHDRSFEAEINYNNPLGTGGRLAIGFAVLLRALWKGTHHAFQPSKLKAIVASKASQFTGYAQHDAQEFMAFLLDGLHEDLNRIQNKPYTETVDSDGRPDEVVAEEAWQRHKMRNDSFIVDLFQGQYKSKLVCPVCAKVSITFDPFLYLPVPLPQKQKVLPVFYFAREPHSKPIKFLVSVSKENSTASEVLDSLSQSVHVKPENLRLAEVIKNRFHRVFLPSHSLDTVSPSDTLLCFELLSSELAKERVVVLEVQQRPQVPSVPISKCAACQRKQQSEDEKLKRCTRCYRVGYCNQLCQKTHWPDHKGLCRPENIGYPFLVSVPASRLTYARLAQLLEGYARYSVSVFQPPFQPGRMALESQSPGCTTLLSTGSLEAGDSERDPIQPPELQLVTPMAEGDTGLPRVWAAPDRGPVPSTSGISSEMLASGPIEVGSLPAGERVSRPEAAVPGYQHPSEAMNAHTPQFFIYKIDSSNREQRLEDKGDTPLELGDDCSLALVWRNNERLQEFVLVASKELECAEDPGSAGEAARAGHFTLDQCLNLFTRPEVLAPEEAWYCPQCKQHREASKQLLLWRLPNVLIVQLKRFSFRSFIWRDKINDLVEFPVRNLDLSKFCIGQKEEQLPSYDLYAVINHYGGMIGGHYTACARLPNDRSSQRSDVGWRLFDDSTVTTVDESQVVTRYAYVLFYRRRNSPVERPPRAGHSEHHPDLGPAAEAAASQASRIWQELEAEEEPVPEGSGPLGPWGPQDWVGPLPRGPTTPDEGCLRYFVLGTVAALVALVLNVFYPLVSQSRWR
In a few lines:
(§1)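 Labelled DUBs from HEK293T lysate were NeutrAvidin-enriched, digested with LysC and trypsin, and run by diaPASEF LC-MS/MS. Before that, each 495 µg sample in Tris/CHAPS/IGEPAL buffer with protease inhibitors was treated in triplicate with fragment at 200 µM or vehicle for 3 h, then with Biotin-Ahx-Ub-VS at 0.5 µM final for 1 h. Values are average log2 ratios of fragment over vehicle by unpaired t-test, based on global-median-normalised Spectronaut label-free quantities from proteins with ≥2 unique peptides.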

The target of a further experiment is USP24 (UniProt Q9UPU5). In a few lines:
as §1

Another experiment concerns the target T2, USP25 (UniProt Q9UHP3).
T2 sequence (whole entry): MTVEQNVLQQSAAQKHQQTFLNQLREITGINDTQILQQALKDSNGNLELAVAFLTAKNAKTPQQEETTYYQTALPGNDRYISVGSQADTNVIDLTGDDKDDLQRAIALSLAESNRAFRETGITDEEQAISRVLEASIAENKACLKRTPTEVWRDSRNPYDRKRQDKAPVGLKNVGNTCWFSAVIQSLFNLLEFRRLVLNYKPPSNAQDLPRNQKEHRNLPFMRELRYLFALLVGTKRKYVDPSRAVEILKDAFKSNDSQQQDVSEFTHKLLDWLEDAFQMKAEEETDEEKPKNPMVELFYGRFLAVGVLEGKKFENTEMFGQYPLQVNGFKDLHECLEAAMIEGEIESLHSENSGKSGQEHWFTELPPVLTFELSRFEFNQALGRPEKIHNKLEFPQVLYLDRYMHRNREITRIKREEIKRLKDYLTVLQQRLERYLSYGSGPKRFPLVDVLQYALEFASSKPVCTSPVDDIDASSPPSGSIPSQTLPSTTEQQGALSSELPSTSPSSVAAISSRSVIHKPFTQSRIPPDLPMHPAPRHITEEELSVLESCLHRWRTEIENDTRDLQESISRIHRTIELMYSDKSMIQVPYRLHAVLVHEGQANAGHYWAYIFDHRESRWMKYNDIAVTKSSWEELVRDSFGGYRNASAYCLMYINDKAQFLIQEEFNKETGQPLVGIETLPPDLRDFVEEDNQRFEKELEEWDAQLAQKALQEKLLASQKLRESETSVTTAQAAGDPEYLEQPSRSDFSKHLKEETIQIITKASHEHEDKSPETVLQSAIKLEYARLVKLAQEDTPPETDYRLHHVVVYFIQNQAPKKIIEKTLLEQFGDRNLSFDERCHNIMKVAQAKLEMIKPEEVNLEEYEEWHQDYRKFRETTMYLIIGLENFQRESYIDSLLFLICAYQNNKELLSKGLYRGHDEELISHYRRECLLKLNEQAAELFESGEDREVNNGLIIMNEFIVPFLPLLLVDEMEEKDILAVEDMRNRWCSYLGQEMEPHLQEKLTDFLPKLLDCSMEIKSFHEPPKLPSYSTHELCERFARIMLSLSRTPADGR
In a few lines:
as §1

A further experiment concerns the target T3, USP28 (UniProt Q96RU2).
T3 sequence (whole entry): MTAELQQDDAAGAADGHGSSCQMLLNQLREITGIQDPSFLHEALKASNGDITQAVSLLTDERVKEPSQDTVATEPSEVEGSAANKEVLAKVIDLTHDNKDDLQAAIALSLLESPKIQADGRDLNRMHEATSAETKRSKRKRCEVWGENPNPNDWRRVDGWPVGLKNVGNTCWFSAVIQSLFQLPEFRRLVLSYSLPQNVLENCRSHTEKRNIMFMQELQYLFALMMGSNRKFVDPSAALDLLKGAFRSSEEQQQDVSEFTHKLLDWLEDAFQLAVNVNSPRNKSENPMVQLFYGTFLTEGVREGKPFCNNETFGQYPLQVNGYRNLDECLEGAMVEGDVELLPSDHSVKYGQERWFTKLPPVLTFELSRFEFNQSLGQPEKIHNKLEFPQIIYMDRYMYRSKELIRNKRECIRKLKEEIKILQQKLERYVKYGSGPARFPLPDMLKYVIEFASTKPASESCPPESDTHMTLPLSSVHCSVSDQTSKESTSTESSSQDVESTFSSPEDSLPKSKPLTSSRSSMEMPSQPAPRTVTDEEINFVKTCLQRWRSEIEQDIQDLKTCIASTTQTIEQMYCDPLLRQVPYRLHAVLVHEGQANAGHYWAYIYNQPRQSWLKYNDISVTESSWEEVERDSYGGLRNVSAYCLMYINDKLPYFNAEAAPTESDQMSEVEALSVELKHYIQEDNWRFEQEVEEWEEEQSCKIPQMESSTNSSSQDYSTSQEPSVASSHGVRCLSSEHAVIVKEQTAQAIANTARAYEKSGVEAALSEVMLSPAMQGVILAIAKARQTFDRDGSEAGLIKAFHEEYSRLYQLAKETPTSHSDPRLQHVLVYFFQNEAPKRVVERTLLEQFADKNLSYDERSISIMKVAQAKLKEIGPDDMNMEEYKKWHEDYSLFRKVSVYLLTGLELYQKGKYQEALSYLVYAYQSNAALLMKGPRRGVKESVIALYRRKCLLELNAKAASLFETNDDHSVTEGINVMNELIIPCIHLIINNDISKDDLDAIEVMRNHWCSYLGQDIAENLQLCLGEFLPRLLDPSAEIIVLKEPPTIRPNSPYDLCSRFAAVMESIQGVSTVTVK
In a few lines:
as §1

Unmarked numbers belong to inactive results.

USP24, sequence (Q9UPU5 whole entry): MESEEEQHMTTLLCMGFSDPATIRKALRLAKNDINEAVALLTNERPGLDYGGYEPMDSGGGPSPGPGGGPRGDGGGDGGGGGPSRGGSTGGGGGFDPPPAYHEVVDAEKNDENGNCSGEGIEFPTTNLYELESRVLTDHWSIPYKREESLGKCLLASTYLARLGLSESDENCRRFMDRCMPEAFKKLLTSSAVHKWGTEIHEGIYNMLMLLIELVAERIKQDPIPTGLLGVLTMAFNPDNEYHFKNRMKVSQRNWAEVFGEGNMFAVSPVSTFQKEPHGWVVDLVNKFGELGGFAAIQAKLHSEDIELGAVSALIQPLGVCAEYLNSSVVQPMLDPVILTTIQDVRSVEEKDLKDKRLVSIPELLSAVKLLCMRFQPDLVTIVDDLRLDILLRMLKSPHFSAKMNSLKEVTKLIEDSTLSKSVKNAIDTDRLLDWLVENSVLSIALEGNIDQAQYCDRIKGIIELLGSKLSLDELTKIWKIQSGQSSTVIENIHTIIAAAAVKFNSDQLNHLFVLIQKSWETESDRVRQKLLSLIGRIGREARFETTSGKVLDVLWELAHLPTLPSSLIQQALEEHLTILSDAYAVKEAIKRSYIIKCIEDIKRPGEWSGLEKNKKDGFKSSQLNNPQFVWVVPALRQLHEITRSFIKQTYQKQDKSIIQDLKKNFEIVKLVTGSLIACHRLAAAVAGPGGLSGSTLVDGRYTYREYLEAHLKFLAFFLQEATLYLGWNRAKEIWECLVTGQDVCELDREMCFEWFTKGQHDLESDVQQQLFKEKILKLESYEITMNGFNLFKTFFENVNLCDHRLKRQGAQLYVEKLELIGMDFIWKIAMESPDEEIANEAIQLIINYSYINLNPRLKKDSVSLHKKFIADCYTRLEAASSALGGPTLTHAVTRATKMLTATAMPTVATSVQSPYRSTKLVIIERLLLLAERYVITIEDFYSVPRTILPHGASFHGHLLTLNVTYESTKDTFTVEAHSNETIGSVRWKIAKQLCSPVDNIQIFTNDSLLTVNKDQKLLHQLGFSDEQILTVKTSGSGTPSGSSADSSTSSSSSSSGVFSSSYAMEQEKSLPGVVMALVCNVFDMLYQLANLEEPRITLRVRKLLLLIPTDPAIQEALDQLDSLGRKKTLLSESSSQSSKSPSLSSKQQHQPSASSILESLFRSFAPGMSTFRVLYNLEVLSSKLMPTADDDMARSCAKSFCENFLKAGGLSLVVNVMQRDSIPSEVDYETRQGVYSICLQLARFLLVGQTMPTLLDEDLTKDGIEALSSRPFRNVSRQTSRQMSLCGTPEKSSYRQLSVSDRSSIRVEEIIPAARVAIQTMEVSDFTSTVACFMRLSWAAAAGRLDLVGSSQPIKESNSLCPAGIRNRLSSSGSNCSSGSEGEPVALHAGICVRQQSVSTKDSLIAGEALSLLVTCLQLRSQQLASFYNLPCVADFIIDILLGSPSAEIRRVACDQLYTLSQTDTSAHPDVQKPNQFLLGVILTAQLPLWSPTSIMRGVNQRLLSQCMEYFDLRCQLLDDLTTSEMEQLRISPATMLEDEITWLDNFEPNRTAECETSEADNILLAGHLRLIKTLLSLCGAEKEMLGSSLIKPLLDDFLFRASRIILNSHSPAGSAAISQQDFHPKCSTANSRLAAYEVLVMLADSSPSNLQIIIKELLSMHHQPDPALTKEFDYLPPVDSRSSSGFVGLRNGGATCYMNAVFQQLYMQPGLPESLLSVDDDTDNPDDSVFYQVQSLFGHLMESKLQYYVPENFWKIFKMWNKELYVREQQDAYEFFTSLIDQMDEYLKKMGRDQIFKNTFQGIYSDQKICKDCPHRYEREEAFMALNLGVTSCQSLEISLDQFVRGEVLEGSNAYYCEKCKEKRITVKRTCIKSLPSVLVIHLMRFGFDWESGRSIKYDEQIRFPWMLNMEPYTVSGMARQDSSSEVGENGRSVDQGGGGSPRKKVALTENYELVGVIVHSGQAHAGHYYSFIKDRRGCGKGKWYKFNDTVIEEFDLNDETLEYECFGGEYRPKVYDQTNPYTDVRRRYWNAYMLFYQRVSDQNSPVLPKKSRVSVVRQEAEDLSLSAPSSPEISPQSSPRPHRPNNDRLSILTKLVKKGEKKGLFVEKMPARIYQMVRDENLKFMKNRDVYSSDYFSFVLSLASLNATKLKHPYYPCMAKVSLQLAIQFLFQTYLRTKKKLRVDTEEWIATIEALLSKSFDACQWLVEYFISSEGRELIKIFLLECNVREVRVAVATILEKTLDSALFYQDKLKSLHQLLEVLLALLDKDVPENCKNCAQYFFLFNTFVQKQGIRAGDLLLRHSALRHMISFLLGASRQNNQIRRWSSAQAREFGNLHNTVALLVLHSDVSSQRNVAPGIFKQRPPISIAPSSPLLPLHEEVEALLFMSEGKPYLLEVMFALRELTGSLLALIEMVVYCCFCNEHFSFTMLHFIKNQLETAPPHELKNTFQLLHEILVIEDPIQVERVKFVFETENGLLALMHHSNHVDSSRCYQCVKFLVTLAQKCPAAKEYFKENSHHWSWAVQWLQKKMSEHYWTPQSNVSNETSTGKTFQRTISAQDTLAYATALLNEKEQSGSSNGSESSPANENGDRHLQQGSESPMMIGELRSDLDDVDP

`Cl.O=C(CCl)NCCN1CCc2ccccc21`: the “log2 ratio of Biotin-Ahx-Ub-VS probe labelling” value is -0.976 in the experiment with USP19, -1.05 (active) with USP24, -0.576 with USP25 and -1.11 (active) with USP28.
